SMILES strings stand for the structures. Where “and” joins values, the source holds several entries; their conditions need not be identical. Equal entries are not always repeated. About 83,000 compounds went through this panel and 20% of them were active in at least one assay; those are over-represented in the sample as a whole.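 96-well plates, one dose, 48 hours. Percent growth reported; active if below 10.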 Values without a mark were called inactive. Calls of active or inactive are those of the source.

For this test, the system named is MDA-MB-468 breast. Nature of the test: NCI-60 one-dose screen, 48 h (100 = growth as untreated, 0 = no growth, -100 = all killed). The conditions noted are these: 10 µM unless noted.
Regarding `C/C=C(/C(=C/C)c1ccc(O)cc1)c1ccc(O)cc1`, the growth was -15.5% (active). Consider `Cc1cc(Nc2cc(N3CCN(C)CC3)nc(/C=C/c3ccccc3)n2)n[nH]1`, for which the growth is -17.8% (active). The value for `O=C(/C=C/c1ccc(F)cc1)N1CCN(C(=O)/C=C/c2ccc(C(F)(F)F)cc2)CC1` was 117%; that for `O=S(=O)(NCCNc1nccc(-c2c(-c3ccccc3)nc3sccn23)n1)c1ccc(O)cc1` was 19.9%; that for `Clc1ccc(-c2csc(Nc3cccc(Nc4csc(-c5ccc(Cl)cc5)n4)c3)n2)cc1` was 77%. Turning to `C=C(C)[C@@H]1CC[C@]2(COC(C)=O)CC[C@]3(C)[C@H](CC[C@@H]4[C@@]5(C)CCCN(C(C)=O)C(C)(C)[C@@H]5CC[C@]43C)[C@@H]12`, the growth was -49.5% (active).

On to `O=c1oc2ccc([N+](=O)[O-])cc2cc1Br`, for which the growth was 101%. As to `Cc1ccc2nc3c(nc2c1)-c1cccc2cccc-3c12`, the growth was 48.1%.

As to `CN1C(=O)N(C)C2Nn3c(s/c(=C\c4ccc(Cl)cc4Cl)c3=O)=NC21` (stereo unspecified), the growth is 59%. Regarding `O=C(O)C1C(c2ccccc2)c2ccccc2C(O)C1CO` (stereo unspecified), the growth was 117%. For the molecule `CCn1cc(-c2ccnc3[nH]c(-c4cccc(CN(C)C)c4)cc23)c(-c2ccc(NC(=O)N(C)C)cc2)n1`, the growth is 56.5%. The value for `FC(F)(F)Oc1ccc2nc3nc4ccc[nH]c4cc3c2c1` was -25.5% (active). Turning to `CC(=O)O[C@H]1CC[C@@]2(C)[C@@H](CC[C@@H]3[C@@H]2CC(=O)[C@@]2(C)[C@H]3C[C@@H](C3CCCC3=O)[C@@H]2C(C)=O)C1` (stereo partly specified), the growth was 114%.

Turning to `O=C(CN1CCN(c2cc3c(cc2F)c(=O)c(C(=O)O)cn3C2CC2)CC1)Nc1ccc(C(=O)/C=C/c2ccccc2)cc1`, the growth was 33.8%.

In the case of `CCCCCCCC/C=C\CCCCCCCCOc1cccc(CC(=O)NCC[N+]2(C)CCOCC2)c1`, the growth was 86%. In the case of `O=C1/C(=C/c2ccccc2[N+](=O)[O-])Oc2ccc(O)c(O)c21` it was 37.5%; in that of `O=[N+]([O-])c1ccc(-c2cn3nc(-c4c[nH]c5ccccc45)sc3n2)cc1`, 96%; in that of `CCCCCCCC(=O)SCC/C=C/[C@@H]1CC(=O)NCc2cccc(n2)C2=N[C@@](C)(CS2)C(=O)N[C@@H](C(C)C)C(=O)N1`, -10.5% (active).

As to `O=C(NCc1ccco1)C1CCN(S(=O)(=O)c2ccc(Cl)cc2)CC1`, the growth was 56.2%. With `CCOC(=O)C1=NN(c2ccccc2)C(=O)/C1=C\N1C(=O)CC(=O)NC1=S`, the growth is 114%.

As for `Fc1ccc(-c2nnc(-c3c(-c4ccc(F)cc4)nc4ccccn34)o2)cc1`, the growth is 92.5%. As to `COc1ccc2occ(C3=C(c4c[nH]c5ccccc45)C(=O)NC3=O)c2c1`, the growth is -2.93% (active).

Take `Cc1cc(C(=O)O)c(C)n1-c1cccc(C(=O)O)c1`: the growth was 70.1%. As for `COc1ccc2[nH]c(=O)c(/C=C/C(=O)c3ccccc3OC)cc2c1`, the growth is 16.7%. In the case of `NC(=O)NC(=O)/C=C/C(=O)OCCCl` it was 88.5%. For the molecule `Cc1c(C(N)=O)sc2c1C(=O)N(Cc1ccccc1)C1=NN=C(c3ccc(Cl)cc3)CN12`, the growth is 60.1%.

For the molecule `C=CC(=O)Nc1cccc(C)c1Nc1cc(-c2cccnc2Cc2c(C)c(OC)cc(OC)c2C)ncn1`, the growth was 19.5%.

Consider `Oc1cccc2ccc(N/N=C/c3cc(CN4CCCCC4)c(O)c4ncccc34)nc12`, for which the growth was -26.3% (active). `CC/C=C\CCC/C=C1/C(=O)C=C[C@@H]1C/C=C\CCCC(=O)O`: the growth was 76.1%. In the case of `O=[N+]([O-])/C(=C\c1ccco1)c1ccccc1Cl` it was 55.7%; in that of `CCCCOc1ncnc2nc[nH]c12`, 98.5%; in that of `COc1cc(-c2cc(C(=O)N3CCN(C(=O)c4ccccc4NCc4cccs4)CC3)nc3cc(-c4ccccc4)nn23)cc(OC)c1OC`, 64.6%. In the case of `Cc1ccc(S(=O)(=O)Oc2ccc([N+](=O)[O-])cc2[N+](=O)[O-])cc1`, the growth is 107%. For `Oc1c(CN2CCCCC2)ccc2cccnc12`, the growth was 72.3% and 81.8%. Turning to `CC(C)=CCC[C@](C)(O)C1CC[C@]2(C)[C@@H]1CC[C@@H]1[C@@]3(C)CC/C(=N\OCCC#N)C(C)(C)[C@@H]3CC[C@]12C` (stereo partly specified), the growth was 83.2%.

On to `CC(=O)N(N=O)c1ccc([N+](=O)[O-])cc1Cl`, for which the growth was 29.7%.

The record behind these values is PubChem BioAssay (NCI).
